Screening data deposited in PubChem by several laboratories.
The list is not random: actives were taken first. Their share in the collection is about 3.9%.
aSyn UTR inh – MLPCN primary screen, SNCA 5' untranslated region; alpha-synuclein 5'UTR reporter, inhibitor activity; inhibition, % (tested at 7.5 µM); 300,000 tested, 0.82% active; AID 1813, 2009; in the data active = inhibition above about 60%;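 note: H4 neuroglioblastoma cells stably carrying SNCA 5'UTR luciferase fusion; 0% = DMSO wells and 100% = positive control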
TROY NFkB inh – inhibitors of TROY-driven NF-kB signaling, primary screen, Q293 LMP1-TROYcd cells, NF-kB luciferase, uHTS | 360,000 tested, 0.98% active | inhibition, % at 10 µM | Q293 LMP1-TROYcd NF-kB luciferase reporter, 4 h;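 active = compounds whose plate-normalised and pattern-corrected inhibition of the luciferase reporter signal at the single screening dose is 50% or more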
TWEAK-Fn14 inh – inhibitors of TWEAK-Fn14 signaling, primary screen, luciferase reporter cells, uHTS; TWEAK-stimulated Fn14 reporter cells, luciferase luminescence, 8 h; inhibition, % at 10 µM; 360,000 tested, 2% active; AID 1159606, 2016; in the data active = inhibition above about 50%
TRAIL sens C8 – viability loss with TRAIL in NB7+C8 cells, primary screen, TRAIL sensitizer project, cell-based, ATPlite luminescence | 360,000 tested, 1% active | AID 624354, 2012 | inhibition (viability loss, TRAIL sensitization), % at 10 µM;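 active = compounds causing at least 50% loss of cell viability in the single-dose screen, relative to plate controls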
HSP90 refold inh – HSP90 inhibitors, primary screen, cell lysate, luminescence; 290,000 tested, 0.91% active; inhibition, % at 5.6 µM; Rabbit reticulocyte lysate, luciferase refolding luminescence, 3 h; Heat shock protein HSP 90 (rabbit reticulocyte lysate; luciferase refolding);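 active = inhibition above the screen-wide mean plus 3 SD, computed separately per campaign, cut at about 16% in these data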;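 note: 0% = DMSO wells and 100% = 60 µM geldanamycin wells; inhibitors lower the luminescence because luciferase stays unfolded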
HIF-2a inh – HIF-2a reporter inhibitors, primary screen, luminescence, 786-0 RCC cells | 786-0 RCC cells HIF-2a reporter, luciferase luminescence, overnight | inhibition, % at 18.8 µM | 360,000 tested, 0.72% active | AID 624352, 2012;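 active = inhibition of the luminescence signal of 40% or more relative to plate controls, in a single-dose primary screen at 18.75 µM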
Starred values were filed as active, the others as inactive; x = no result given.

SMILES	aSyn UTR inh	TROY NFkB inh	TWEAK-Fn14 inh	TRAIL sens C8	HSP90 refold inh	HIF-2a inh
CC1(C(=O)NCc2ccccc2)CSCC(=O)N1CCOc1ccccc1 (configuration not stated)	x	x	x	-3	x	-5
CS(=O)(=O)c1ccc(C(=O)OCC(=O)NC(=O)C2CCCCC2)cc1[N+](=O)[O-]	-17	51*	73*	-3	5	18
C[C@@H]1CN([C@@H](C)CO)C(=O)CCCn2nncc2CO[C@H]1CN(C)S(=O)(=O)c1ccc(F)cc1	x	3	-8	-5	x	1
CCCOc1ccc(-c2nnc(-c3ccco3)o2)cc1	65*	34	72*	55*	9	-32
COc1ccc(/C=C/C(=O)c2cc(F)ccc2OC(=O)c2ccccc2OC)cc1OC	68*	55*	77*	-37	3	76*
O=C(Nc1nnc(SCC(=O)N2CCCc3ccccc32)s1)c1cccc2ccccc12	-20	-25	-12	1	-4	-21
N#Cc1cc2cc3c(cc2nc1SCC(=O)N1CCCC1)OCCO3	-85	51*	36	-12	2	-193
CCc1cc2c(=O)c(-c3ccc4c(c3)OCCO4)coc2c(CN2CCCCC2C)c1O (configuration not stated)	-65	72*	31	12	4	-111
COc1ccccc1C1CC(=O)Nc2cc(C)c(C)cc21 (configuration not stated)	63*	-28	0	21	4	30
C=C[C@]1(C)C=C2C(=O)C[C@H]3C(C)(C)CCC[C@]3(C(=O)O)[C@@]2(O)CC1	x	-20	-3	-9	x	2
Cc1ccc(CSC(Nc2ccc(F)cc2)=C(C#N)C#N)cc1	35	48	53*	42	2	16
Cc1ccc(C(=O)Nc2sc(C)c(-c3ccccc3)c2C(N)=O)cc1[N+](=O)[O-]	-81	87*	98*	27	6	6
CC(=O)c1sc(Nc2nc3ccc(F)cc3s2)nc1C	-216	-28	-86	35	2	-207
Cc1nc2ccc(NC(=O)N3CCCCC3)cc2nc1C	-22	50*	21	-9	3	-115
COc1ccc(C2C(C(=O)Nc3cccc(OC)c3)c3ccccc3C(=O)N2C)cc1 (configuration not stated)	-22	1	-9	-1	-3	17
Cc1c(N=Nc2c(-c3ccc([N+](=O)[O-])cc3)[nH]n(C(N)=S)c2=O)cccc1[N+](=O)[O-]	x	47	70*	22	3	4
Cc1ccc(NC(=O)c2ccc3c(c2)OCCO3)cc1S(=O)(=O)Nc1cccc(Cl)c1	-95	59*	62*	19	4	-139
Cn1cccc1Cc1nnc(SCC(=O)N2CCCc3ccccc32)n1-c1ccc(F)cc1	-13	0	35	-16	-6	-5
Clc1ccc(/C=N/NC2=Nc3cccc4cccc2c34)cc1	-191	-49	-2	17	0	-172
Cc1onc(-c2ccccc2Cl)c1C(=O)N1CCN(c2cccc(Cl)c2)CC1	67*	34	11	25	x	22
O=C(C#Cc1ccccc1)c1ccccc1	x	37	76*	93*	x	6
COc1ccc(C(=O)/C=C/C(=O)N(Cc2ccc(F)cc2)C(C(=O)NC2CCCCC2)c2ccncc2)c(O)c1 (configuration not stated)	23	8	17	11	5	27
O=[N+]([O-])c1ccc(N/N=C/c2cccc(O)c2)cc1	-171	51*	-69	39	-3	-94
Cc1ccc(C(=O)Nc2nnc(SCC(=O)N3CCCc4ccccc43)s2)cc1	74*	15	55*	97*	2	34
COc1ccc(/C=C2\SC(=S)N(CCCC(=O)Nc3cc(C)on3)C2=O)cc1OC	0	9	25	21	-2	17
SMILES	aSyn UTR inh	TROY NFkB inh	TWEAK-Fn14 inh	TRAIL sens C8	HSP90 refold inh	HIF-2a inh
Cc1cc(C)nc(SCC(=O)Nc2ccnc3ccccc23)n1	-24	15	33	11	9	-20
O=C(NC1CCCC1)c1sc(=S)n2c1[nH]c(=O)c1ccccc12	-13	72*	-3	9	6	-15
CCOC(=O)[C@]12CCCC=C1N(Cc1cccc3ccccc13)C(=O)[C@H](CC(=O)N1CCC(c3ccccc3)CC1)C2	x	-8	20	10	x	-1
Cc1c(Br)cccc1NC(=O)C1(C)CCN1C(C)C (configuration not stated)	x	-9	18	1	x	4
Nc1[nH]c(C(=O)c2ccccc2)c(-c2ccc(Br)cc2)c1C(=O)c1ccc(Br)cc1	x	18	91*	0	x	-10
O=C(NC1CCCCC1)C1c2ccccc2OCC(=O)N1CCc1ccccc1 (configuration not stated)	x	-2	-6	0	x	11
COc1cccc(-c2cnc(C(O)c3cc(C)cc(C)c3)[nH]2)c1 (configuration not stated)	x	-10	31	-21	x	-8
COC(=O)[C@@]12C[C@@H](CC(=O)NCCC(C)C)C(=O)N(Cc3ccccc3)C1=CCC(C)(C)C2	x	x	x	10	x	9
COC(=O)CCn1c(C)cc(C(=O)COc2ccccc2C(N)=O)c1C	4	23	53*	48	-3	13
CC1(C(=O)Nc2ccc(F)c(Cl)c2)Cc2c(-c3ccc(C(N)=O)cc3)ccnc2O1 (configuration not stated)	x	1	-53	8	x	23
O=C(Nc1ccccc1)c1ccc2c(c1)OCCO2	-87	-64	-3	34	5	-132
Cc1ccc(S(=O)(=O)N[C@H](C(=O)OCC(=O)NC(=O)c2cccn2C)C(C)C)cc1	x	6	-19	-11	x	11
COc1ccc(-c2oc3ccc(N4CCOCC4)cc3c2C#CCO)cc1	-92	54*	97*	42	x	-18
O=C(Nc1ccc(OC(F)(F)F)cc1)c1cc(S(=O)(=O)N2CCCCC2)ccc1N1CCOCC1	x	-10	10	1	x	2
CC(C)(C)c1cc(=O)[nH]c(SCc2ccccc2)n1	17	45	12	-9	2	6
O=C(N/N=C/c1ccc(F)cc1)c1ccc(-n2cnnn2)cc1	x	-7	35	-10	x	-2
C(=Cc1nc2ccccc2o1)c1ccc2c(c1)OCO2	x	58*	86*	80*	x	-3
CCc1ccccc1OCC(=O)Nc1nc(-c2cccnc2)cs1	70*	61*	-39	14	1	-11
O=C(/C=C/Nc1cccc(O)c1)c1ccccc1	-180	7	48	67*	-4	-272
CC1(C)Cc2c(c(=S)nc(-c3ccccc3)n2CCOCCO)CO1	-16	x	55*	-15	1	-3
COc1ccccc1CCNC(=O)C1CC(=O)N(c2ccccc2F)C1 (configuration not stated)	x	14	-9	-2	x	3
COC(=O)c1nn(-c2nc(-c3cccc(OC)c3)cc(C(F)(F)F)n2)cc1[N+](=O)[O-]	-7	58*	-23	0	-4	7
COc1cc(C(=O)Nc2ccc(-c3nc4cc(C)ccc4o3)c(O)c2)cc(OC)c1OC	-2	2	52*	3	0	-6
